Data from PubChem BioAssay.
Calls of active or inactive are those of the source.

Columns and labels:
Albumin (Bos taurus) = Albumin (Bos taurus) (UniProt P02769); assay: bovine serum albumin binders on microarray, profiling panel, artefact control for SMM control protein annotation, biochemical, small-molecule microarray, Alexa647 label, 635/667 nm fluorescence (AID 1118); conditions: BSA-A647 binding, fluorescence 635 nm, higher = more signal;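 note: score merges 667 nm emission intensity and signal-to-noise per printed compound spot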
Albumin (Bos taurus), sequence (P02769 whole entry, looked up): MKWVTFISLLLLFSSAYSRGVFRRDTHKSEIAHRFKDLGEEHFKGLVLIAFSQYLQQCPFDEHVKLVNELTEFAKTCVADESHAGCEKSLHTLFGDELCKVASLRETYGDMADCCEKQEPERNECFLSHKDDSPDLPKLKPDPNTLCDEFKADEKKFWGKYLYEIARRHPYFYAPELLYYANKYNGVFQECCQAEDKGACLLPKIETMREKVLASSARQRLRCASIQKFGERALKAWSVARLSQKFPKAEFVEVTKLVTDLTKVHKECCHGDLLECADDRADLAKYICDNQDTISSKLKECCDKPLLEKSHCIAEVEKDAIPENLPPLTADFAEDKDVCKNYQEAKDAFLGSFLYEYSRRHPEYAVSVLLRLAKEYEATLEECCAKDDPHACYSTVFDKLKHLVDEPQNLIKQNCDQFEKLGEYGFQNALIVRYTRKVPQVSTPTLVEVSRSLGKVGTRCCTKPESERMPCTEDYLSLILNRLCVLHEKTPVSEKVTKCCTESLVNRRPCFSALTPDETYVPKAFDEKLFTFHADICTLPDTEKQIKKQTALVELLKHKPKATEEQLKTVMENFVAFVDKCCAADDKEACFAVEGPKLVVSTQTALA

[1] = small-molecule microarray binders of probe aXIP, primary screen, biochemical, NeuroSMM set, 635/667 nm fluorescence (AID 1119); conditions: higher = more signal, called active from +8 up or from −8 down;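 note: probe is the protein aXip251-270 applied at 1 µg/mL to compound-printed slides; binding of probe to printed compounds measured as 667 nm fluorescence plus signal to noise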
[2] = small-molecule binders of probe aNOTCH3, primary screen, biochemical, small-molecule microarray, 635/667 nm fluorescence (AID 1120); conditions: higher = more signal;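 note: probe is a biotin-tagged antibody raised against NOTCH3 rather than NOTCH3 protein; score merges spot fluorescence near 667 nm with spot signal to noise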
[3] = small-molecule binders of probe aNOTCH2, primary screen, biochemical, small-molecule microarray, 635/667 nm fluorescence (AID 1121); conditions: higher = more signal;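 note: score merges feature fluorescence read at 667 nm with its signal to noise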
[4] = target: Carbonic anhydrase 2 (Homo sapiens) (UniProt P00918); assay: CAII small-molecule binders, profiling panel, biochemical, small-molecule microarray, Alexa647-labelled CAII (AID 1122); conditions: CAII-A647 binding fluorescence, higher = more signal
[5] = COS7 lysate on small-molecule microarray, probe aHis, 635 nm (AID 1123); conditions: COS7 cell lysate, fluorescence, higher = more signal;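 note: z-score combines 667nm fluorescence intensity with signal-to-noise per printed compound spot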
[6] = compound binding in COS7 lysate, probe aLAP1, primary screen, cell lysate, small-molecule microarray (AID 1124); conditions: probe aLAP1, fluorescence, higher = more signal;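 note: lysate comes from COS7 cells expressing LAP1 and is applied at 0.3 µg/mL; score merges spot fluorescence near 667 nm with signal-to-noise over triplicate slides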
Sam68 (KHDRBS1) = assay: Sam68 small-molecule binders, primary screen, biochemical, small-molecule microarray, 635 nm fluorescence (AID 1125); conditions: small-molecule microarray binding, higher = more signal;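 note: score merges 667 nm channel intensity with signal to noise over triplicate slides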
[7] = tested on: Chordin-like protein 2 (CHRDL2); assay: CHRDL2 small-molecule binders, primary screen, biochemical, small-molecule microarray, 635 nm fluorescence (AID 1126); conditions: small-molecule microarray binding, fluorescence 635 nm; higher = more signal;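 note: printed compound slides probed with Chrdl2 protein at 4 µg/mL for 1 h at 4 C; score merges 667 nm emission intensity with signal to noise over three replicate slides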
[8] = target: Concanavalin-A (Canavalia ensiformis) (UniProt P02866); assay: ConA small-molecule binders, primary screen, artefact control for SMM control protein annotation, biochemical, small-molecule microarray, Alexa647 label, 635 nm (AID 1127); conditions: ConA-A647 binding fluorescence, higher = more signal;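 note: z combines 667 nm emission intensity with signal-to-noise across three replicate slides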
Concanavalin-A (Canavalia ensiformis), sequence (P02866 whole entry, looked up): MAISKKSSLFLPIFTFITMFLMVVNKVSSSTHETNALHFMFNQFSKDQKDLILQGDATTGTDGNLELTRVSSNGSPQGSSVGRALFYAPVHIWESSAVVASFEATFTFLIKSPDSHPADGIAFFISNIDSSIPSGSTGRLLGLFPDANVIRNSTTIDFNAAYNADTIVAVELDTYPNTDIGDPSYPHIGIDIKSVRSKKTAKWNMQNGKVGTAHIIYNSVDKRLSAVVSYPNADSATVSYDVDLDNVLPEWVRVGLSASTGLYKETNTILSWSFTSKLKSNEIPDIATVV

[9] = anti-His antibody binders, primary screen, artefact control for SMM control protein annotation, biochemical, small-molecule microarray, 635 nm fluorescence (AID 1128); conditions: anti-His Alexa647 antibody binding, higher = more signal;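 note: score merges feature fluorescence with signal-to-noise for each printed compound spot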
[10] = tested on: Human papillomavirus type 1a E7 protein (residues 1-88); assay: HPV1a E7 small-molecule binders, primary screen, biochemical, small-molecule microarray, residues 1-88, 635 nm (AID 1129); conditions: small-molecule microarray binding, fluorescence 635 nm; higher = more signal
[11] = target: Focal adhesion kinase 1 (Homo sapiens) (UniProt Q05397); assay: small-molecule microarray binders of FAK, primary screen, biochemical, 635/667 nm fluorescence, BSA, DTT (AID 1130); conditions: PTK2 binding, 635 nm fluorescence, higher = more signal;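 note: composite of spot emission at 667 nm and signal to noise over triplicate slides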
Focal adhesion kinase 1 (Homo sapiens), sequence (Q05397 whole entry, looked up): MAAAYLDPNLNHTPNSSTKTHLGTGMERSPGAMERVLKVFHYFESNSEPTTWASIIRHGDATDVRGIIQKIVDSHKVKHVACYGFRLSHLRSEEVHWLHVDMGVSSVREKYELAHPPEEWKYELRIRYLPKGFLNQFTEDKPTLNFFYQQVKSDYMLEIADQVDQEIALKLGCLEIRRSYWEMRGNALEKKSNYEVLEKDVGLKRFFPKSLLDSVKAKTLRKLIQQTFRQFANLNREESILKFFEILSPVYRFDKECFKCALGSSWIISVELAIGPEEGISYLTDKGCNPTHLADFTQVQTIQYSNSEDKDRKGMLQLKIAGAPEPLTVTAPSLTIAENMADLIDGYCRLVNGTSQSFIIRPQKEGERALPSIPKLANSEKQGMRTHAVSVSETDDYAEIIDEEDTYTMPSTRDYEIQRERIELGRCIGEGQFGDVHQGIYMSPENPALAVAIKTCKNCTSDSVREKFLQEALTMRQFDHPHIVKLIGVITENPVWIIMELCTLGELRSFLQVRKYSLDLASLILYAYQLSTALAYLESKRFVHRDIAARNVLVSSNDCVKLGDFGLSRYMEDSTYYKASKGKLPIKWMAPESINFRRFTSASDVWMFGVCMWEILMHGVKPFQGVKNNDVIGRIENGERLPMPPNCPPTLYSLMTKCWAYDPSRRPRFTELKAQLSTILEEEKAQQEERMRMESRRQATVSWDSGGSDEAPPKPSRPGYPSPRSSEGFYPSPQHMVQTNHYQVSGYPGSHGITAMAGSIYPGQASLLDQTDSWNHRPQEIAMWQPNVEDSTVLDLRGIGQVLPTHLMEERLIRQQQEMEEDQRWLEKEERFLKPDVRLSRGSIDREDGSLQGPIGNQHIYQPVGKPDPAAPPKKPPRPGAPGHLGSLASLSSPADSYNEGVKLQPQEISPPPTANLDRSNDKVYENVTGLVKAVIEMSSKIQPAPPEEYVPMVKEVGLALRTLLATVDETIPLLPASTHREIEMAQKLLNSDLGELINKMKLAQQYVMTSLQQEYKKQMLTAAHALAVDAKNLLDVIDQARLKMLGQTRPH

[12] = tested on: Fibrinogen (Alexa647-labelled); assay: fibrinogen binders on compound microarrays, profiling panel, artefact control for SMM control-protein annotation, biochemical, small-molecule microarray, 635/667 nm fluorescence (AID 1131); conditions: fibrinogen-A647 binding fluorescence, higher = more signal;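 note: z-score merges 667 nm fluorescence with per-spot signal-to-noise over triplicate slides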
[13] = target: Follistatin (Homo sapiens) (UniProt P19883); assay: follistatin binders on small-molecule microarrays, primary screen, biochemical, small-molecule microarray, 635/667 nm fluorescence (AID 1132); conditions: FST binding, 635 nm fluorescence, higher = more signal
Follistatin (Homo sapiens), sequence (P19883 whole entry, looked up): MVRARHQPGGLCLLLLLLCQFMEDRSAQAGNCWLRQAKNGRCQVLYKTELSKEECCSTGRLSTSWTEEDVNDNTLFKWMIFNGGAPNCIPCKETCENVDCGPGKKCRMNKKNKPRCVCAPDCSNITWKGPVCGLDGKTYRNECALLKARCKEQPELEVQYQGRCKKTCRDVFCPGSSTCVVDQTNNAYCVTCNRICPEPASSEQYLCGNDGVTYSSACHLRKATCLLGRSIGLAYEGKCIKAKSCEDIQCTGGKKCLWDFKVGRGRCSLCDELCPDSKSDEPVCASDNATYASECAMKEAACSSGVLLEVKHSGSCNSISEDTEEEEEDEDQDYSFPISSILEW

[14] = target: Fibroblast growth factor 2 (Homo sapiens) (UniProt P09038); assay: FGF2 binders on small-molecule microarrays, primary screen, biochemical, small-molecule microarray, 635/667 nm fluorescence (AID 1133); conditions: small-molecule microarray binding, FGF2, fluorescence 635/667; higher = more signal
Fibroblast growth factor 2 (Homo sapiens), sequence (P09038 whole entry, looked up): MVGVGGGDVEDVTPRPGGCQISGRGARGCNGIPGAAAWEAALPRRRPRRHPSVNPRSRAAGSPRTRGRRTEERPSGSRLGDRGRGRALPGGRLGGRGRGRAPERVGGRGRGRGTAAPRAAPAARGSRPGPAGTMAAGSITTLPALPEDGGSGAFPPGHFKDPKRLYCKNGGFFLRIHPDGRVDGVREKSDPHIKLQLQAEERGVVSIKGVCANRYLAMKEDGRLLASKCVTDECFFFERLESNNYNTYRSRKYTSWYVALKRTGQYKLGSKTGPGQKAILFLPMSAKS

[15] = mitochondrial membrane potential change in A549 cells, profiling panel, cell-based, JC-1 fluorescence, basal, 24 h, 100 nL (AID 1138); conditions: higher = more signal;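 note: A549 lung adenocarcinoma cells under basal conditions with no added stimulus; test concentration not given here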
Lefty1 = Lefty1 binders on small-molecule microarrays, primary screen, biochemical, small-molecule microarray, 635/667 nm fluorescence (AID 1139); conditions: small-molecule microarray binding, fluorescence 635/667; higher = more signal
[16] = tested on: wheat germ agglutinin (Triticum aestivum), Alexa647-labelled; assay: wheat germ agglutinin binders on compound microarrays, profiling panel, artefact control for SMM control-protein annotation, biochemical, small-molecule microarray, 635/667 nm fluorescence (AID 1140); conditions: WGA-A647 binding, 635 nm fluorescence, higher = more signal;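 note: score merges 667 nm feature emission with signal to noise over triplicate slides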
[17] = target: Luciferin 4-monooxygenase (Photinus pyralis) (UniProt P08659); assay: firefly luciferase enzyme inhibitors, primary screen, biochemical, luminescence, purified enzyme, 2006 set (AID 1141); conditions: SteadyGlo luminescence, 30 min, higher = more signal, called active from +8 up or from −8 down;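 note: cell-free assay with purified firefly luciferase at 100 ng per well in PBS; test concentration not given here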
Luciferin 4-monooxygenase (Photinus pyralis), sequence (P08659 whole entry, looked up): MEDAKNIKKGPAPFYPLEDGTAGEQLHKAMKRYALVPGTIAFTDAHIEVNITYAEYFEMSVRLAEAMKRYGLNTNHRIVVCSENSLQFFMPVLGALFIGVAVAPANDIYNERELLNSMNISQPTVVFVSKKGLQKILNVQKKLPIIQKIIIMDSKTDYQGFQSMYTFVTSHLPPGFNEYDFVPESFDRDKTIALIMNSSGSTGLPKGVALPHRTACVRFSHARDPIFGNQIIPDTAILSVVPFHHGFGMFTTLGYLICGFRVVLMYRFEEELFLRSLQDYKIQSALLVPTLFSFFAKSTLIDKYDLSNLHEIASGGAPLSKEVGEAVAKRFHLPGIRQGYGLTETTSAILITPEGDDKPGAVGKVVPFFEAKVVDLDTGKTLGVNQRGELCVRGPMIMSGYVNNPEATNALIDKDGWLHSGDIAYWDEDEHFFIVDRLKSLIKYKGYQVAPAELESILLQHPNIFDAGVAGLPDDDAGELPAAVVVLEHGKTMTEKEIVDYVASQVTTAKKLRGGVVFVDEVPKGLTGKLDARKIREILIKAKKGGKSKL

Row | SMILES | composite z-score (Albumin (Bos taurus)) | composite Z-score [1] | composite z-score [2] | composite z-score [3] | composite z-score [4] | composite z-score [5] | composite z-score [6] | composite z-score (Sam68 (KHDRBS1)) | composite z-score [7] | composite z-score [8] | composite z-score [9] | composite z-score [10] | composite z-score [11] | composite z-score [12] | composite z-score [13] | composite z-score [14] | z-score [15] | composite z-score (Lefty1) | composite z-score [16] | z-score [17]
1 | CCC1=NOC(CCC2CC(OC(=O)NCc3cccc4c3OCO4)CC3(CCCC(COC(=O)NCCc4ccc(Cl)cc4)O3)O2)C1 (stereo not given) | 0.585 | -0.0197 (inactive) | -0.0647 | -0.0651 | 0.228 | 0.599 | -0.29 | 0.712 | -0.0546 | 0.0985 | 0.696 | 0.459 | -0.123 | 0.663 | 0.0801 | 1.24 | -0.415 | 0.497 | -0.191 | 0.74 (inactive)
2 | CC(C)CON=C1C[C@@H](O)[C@@H](O)[C@@H]2[C@@H]3C(=O)N(Cc4ccc5c(c4)OCO5)C(=O)[C@@H]3CC[C@@H]12 | 0.713 | 0.311 (inactive) | -0.179 | -0.0891 | 0.614 | 0.862 | -0.0121 | 0.853 | -0.0113 | 0.922 | 0.918 | 0.245 | 0.227 | 0.655 | 0.0087 | 1.22 | 0.0679 | -0.0226 | 0.0667 | 0.966 (inactive)
3 | COC(=O)[C@@H]1CC[C@H](C)[C@@H](c2ccc(Br)cc2)N1 | -0.109 | 1.22 (inactive) | 0.086 | 0.0037 | 0.665 | 0.878 | -0.243 | -1.39 | 0.322 | -0.197 | 0.426 | -1.3 | 1.38 | 0.102 | -0.291 | -0.21 | 0.0492 | -0.04 | -0.197 | -0.464 (inactive)
4 | CC(CCN1CCCc2nc(C)c(C)cc21)=NO[C@@H](C)c1cn([C@H](CO)Cc2ccccc2)nn1 | -0.139 | 0.344 (inactive) | 0.184 | -0.0282 | 0.074 | 0.531 | -0.0771 | 0.477 | 0.801 | 0.497 | 0.14 | 0.0974 | 0.338 | 0.279 | 0.764 | 0.957 | -0.088 | 0.671 | 0.152 | -0.224 (inactive)
5 | C[C@@H]1C=CCC(=O)OC[C@H](C)C(=O)N[C@@H](Cc2ccccc2)C(=O)OC1 | -0.568 | 0.398 (inactive) | -0.133 | -0.0995 | -0.187 | -0.355 | 0.552 | -0.124 | 0.981 | 0.12 | -0.044 | -0.203 | -0.0171 | 0.0608 | 0.927 | 0.589 | -0.00638 | 0.432 | 0.0031 | -0.0028 (inactive)
6 | C#CCCCON=C1C[C@@H](O)[C@@H](O)[C@@H]2[C@@H]3C(=O)N([C@@H](C)c4ccccc4)C(=O)[C@@H]3CC[C@@H]12 | 0.356 | -0.51 (inactive) | 0.114 | -0.165 | 0.717 | 0.0072 | 0.0247 | -0.105 | -0.13 | 0.123 | -0.559 | -0.82 | -0.0567 | -0.181 | -0.326 | -0.141 | -0.683 | -0.32 | 0.0859 | 0.993 (inactive)
